Data on 26 molecules can be found in PubChem BioAssay (EPA / NIEHS).

A short description of assay [1]: ATG_CRE_CIS: Attagene CIS-FACTORIAL HepG2 Assay for human cAMP Responsive Element (CRE) binding protein 3 (AID 2282926). The following applies: HepG2 CRE cis-reporter, Attagene multiplexed mRNA; actives raise or lower the signal. The essentials: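 HepG2 cells transiently transfected with a multiplexed reporter library (CRE-driven unit among them) were dosed for 24 h. Reporter mRNA was quantified by RT-PCR, fluorescent labelling, HpaI digestion and capillary electrophoresis, with bidirectional fitting against DMSO baseline.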

Assay [2] has as its target CCAAT/enhancer-binding protein beta (Homo sapiens) (UniProt P17676). In words: ATG_C_EBP_CIS: Attagene CIS-FACTORIAL HepG2 Assay for human CCAAT/Enhancer Binding Protein (C/EBP) beta (AID 2282927). The following applies: HepG2 Attagene cis-factorial transcription factor reporter; actives raise or lower the signal. Put shortly: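 Transiently transfected HepG2 (MRTU library, endogenous TF-driven promoters); 24 h dosing; total RNA → oligo(dT) RT → PCR → 6-FAM primer extension → HpaI digest → CE; fit bidirectionally vs DMSO.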

The nature of assay [3]: ATG_CMV_CIS: Attagene CIS-FACTORIAL HepG2 Assay for human CMV (Internal Marker) (AID 2282928).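 Further: endpoint acts as a background internal control marker rather than a target.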 Conditions: HepG2 CMV promoter reporter, transcription factor profiling; actives raise or lower the signal. The essentials:
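After transient transfection of HepG2 with reporter transcription units driven by cis-regulatory promoters, cells receive test chemical for 24 h. Labeled reporter amplicons, digested with HpaI, are sized and quantified by capillary electrophoresis against DMSO.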

Assay [4] in a line: ATG_DR4_LXR_CIS: Attagene CIS-FACTORIAL HepG2 Assay for human Liver X Receptor (LXR), DR4 submotif (AID 2282929). Conditions: HepG2 Attagene DR4 cis-reporter, mRNA transcription; actives raise or lower the signal. Put shortly:
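HepG2 cells were transiently transfected with multiple cis-regulated reporter units and dosed for 24 hours. The DR4 reporter mRNA was quantified by RT-PCR, 6-FAM labelling and capillary electrophoresis. Bidirectional fits used DMSO as baseline.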

The target in assay [5] is Aryl hydrocarbon receptor (Homo sapiens) (UniProt P35869). In words: ATG_Ahr_CIS: Attagene CIS-FACTORIAL HepG2 Assay for human Aryl Hydrocarbon Receptor (Ahr) (AID 2282930). The following applies: HepG2 AhR cis-factorial reporter transcription; actives raise or lower the signal. Put shortly: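 Read-out: reporter mRNA quantified by RT-PCR with fluorescent primer extension and capillary electrophoresis. Human HepG2 liver cells carried transfected cis-promoter reporter units and were exposed to chemical for 24 h; gain or loss fitted relative to DMSO.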

The nature of assay [6]: ATG_AP_1_CIS: Attagene CIS-FACTORIAL HepG2 Assay for human Activator Protein 1 (AP-1) (AID 2282931). Conditions: HepG2 Attagene cis-factorial AP-1 reporter mRNA; actives raise or lower the signal. Put shortly: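 HepG2 cells transiently transfected with cis-element-driven reporter transcription units, dosed for 24 hours. Reporter mRNA measured by RT-PCR, 6-FAM labelling, HpaI digestion and capillary electrophoresis. Bidirectional fitting against DMSO baseline.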

A short description of assay [7]: ATG_BRE_CIS: Attagene CIS-FACTORIAL HepG2 Assay for human Bone Morphogenetic Protein (BMP) Response Element (BRE) (AID 2282933). Conditions: HepG2 BMP response element reporter, Attagene transcription factor profiling; actives raise or lower the signal. The essentials: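 Read-out: reporter mRNA induction quantified by RT-PCR and capillary electrophoresis after 24 h chemical exposure of transfected HepG2 cells. Endogenous factor activity on the BMP response element; gain or loss fitted against DMSO baseline.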

Assay [8] concerns the target Retinoic acid receptor alpha (Homo sapiens) (UniProt P10276). In words: ATG_DR5_RAR_CIS: Attagene CIS-FACTORIAL HepG2 Assay for human Retinoic Acid Receptor Alpha (RARE), DR5 submotif (AID 2282934).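 On AC50: reporter responds to endogenous RAR alpha beta and gamma in HepG2 not RARA alone.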 The following applies: HepG2 Attagene cis-factorial RARE DR5 reporter, mRNA; actives raise or lower the signal. The essentials:
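Read-out: DR5-driven reporter transcript measured by RT-PCR, 6-FAM primer extension, HpaI digest and capillary electrophoresis. Human HepG2 liver cells carry transiently transfected cis-element reporter constructs; dosing lasts 24 h. Gain or loss of signal fitted against DMSO baseline.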

The target of assay [9] is Transcription factor E2F1 (Homo sapiens) (UniProt Q01094). In words: ATG_E2F_CIS: Attagene CIS-FACTORIAL HepG2 Assay for human E2F Transcription Factor 1 (AID 2282935). The following applies: HepG2 Attagene cis-reporter, E2F reporter RNA transcripts; actives raise or lower the signal. The essentials:
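Endogenous E2F1 activity read through cis-promoter reporter units transfected into HepG2. After 24 h compound treatment, reporter mRNA measured by RT-PCR, HpaI digestion and capillary electrophoresis. Bidirectional fit versus DMSO.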

Assay [10] in a line: ATG_AP_2_CIS: Attagene CIS-FACTORIAL HepG2 Assay for human Activator Protein 2 (AP-2) (AID 2282932). The following applies: HepG2 AP-2 cis-reporter, Attagene transcription factor profiling; actives raise or lower the signal. The essentials: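 HepG2 cells transiently transfected with cis-element reporter units and exposed for 24 h. Reporter mRNA measured by RT-PCR, FAM labelling, HpaI digestion and capillary electrophoresis. Changes in either direction fitted relative to DMSO.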

The AC50 is the concentration at which the activity in the assay is half-maximal.

Several values for one entry are separate records, joined by “and”; a condition that tells them apart may be missing. Identical values can stand only once. Some compounds were tested as several samples or in several runs, with calls that do not always agree. Activity calls are given as the source filed them. How the source made its calls: active means hit-call score of the fitted dose curve at least 0.9, where 1 is the maximum; inactive means score below 0.9.

Chain of Aryl hydrocarbon receptor (Homo sapiens) (P35869 whole entry, looked up): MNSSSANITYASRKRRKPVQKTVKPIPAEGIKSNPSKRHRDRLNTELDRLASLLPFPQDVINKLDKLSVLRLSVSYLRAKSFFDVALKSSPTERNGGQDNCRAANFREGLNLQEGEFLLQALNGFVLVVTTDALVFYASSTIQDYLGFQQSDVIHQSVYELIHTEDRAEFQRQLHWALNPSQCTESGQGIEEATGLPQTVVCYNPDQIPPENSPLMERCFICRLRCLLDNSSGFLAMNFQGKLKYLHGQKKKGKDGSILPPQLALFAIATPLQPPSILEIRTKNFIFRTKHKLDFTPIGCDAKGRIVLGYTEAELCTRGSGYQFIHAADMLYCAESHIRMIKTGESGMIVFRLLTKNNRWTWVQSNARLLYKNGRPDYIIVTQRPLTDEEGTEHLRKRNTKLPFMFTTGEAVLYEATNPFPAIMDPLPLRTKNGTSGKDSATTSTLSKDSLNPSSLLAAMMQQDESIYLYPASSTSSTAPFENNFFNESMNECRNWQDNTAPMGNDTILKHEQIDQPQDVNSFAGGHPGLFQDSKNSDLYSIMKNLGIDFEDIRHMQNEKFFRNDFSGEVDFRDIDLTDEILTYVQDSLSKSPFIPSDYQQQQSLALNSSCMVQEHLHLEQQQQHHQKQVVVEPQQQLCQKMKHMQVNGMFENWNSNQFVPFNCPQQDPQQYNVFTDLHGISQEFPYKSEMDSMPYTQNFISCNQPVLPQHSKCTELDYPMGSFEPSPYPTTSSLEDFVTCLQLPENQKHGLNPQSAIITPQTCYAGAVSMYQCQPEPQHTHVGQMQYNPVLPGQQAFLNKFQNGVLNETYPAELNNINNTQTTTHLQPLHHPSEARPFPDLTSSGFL
Chain of CCAAT/enhancer-binding protein beta (Homo sapiens) (P17676 whole entry, looked up): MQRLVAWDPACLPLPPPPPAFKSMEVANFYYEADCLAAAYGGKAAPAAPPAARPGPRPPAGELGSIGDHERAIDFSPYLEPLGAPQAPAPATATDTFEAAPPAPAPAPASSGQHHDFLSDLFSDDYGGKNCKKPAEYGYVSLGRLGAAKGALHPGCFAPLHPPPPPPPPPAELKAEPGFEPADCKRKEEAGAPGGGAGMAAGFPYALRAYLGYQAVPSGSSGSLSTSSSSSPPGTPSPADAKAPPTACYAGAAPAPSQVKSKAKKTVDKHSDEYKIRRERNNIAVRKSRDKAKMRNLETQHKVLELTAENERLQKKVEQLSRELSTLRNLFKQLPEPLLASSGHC
Chain of Retinoic acid receptor alpha (Homo sapiens) (P10276 whole entry, looked up): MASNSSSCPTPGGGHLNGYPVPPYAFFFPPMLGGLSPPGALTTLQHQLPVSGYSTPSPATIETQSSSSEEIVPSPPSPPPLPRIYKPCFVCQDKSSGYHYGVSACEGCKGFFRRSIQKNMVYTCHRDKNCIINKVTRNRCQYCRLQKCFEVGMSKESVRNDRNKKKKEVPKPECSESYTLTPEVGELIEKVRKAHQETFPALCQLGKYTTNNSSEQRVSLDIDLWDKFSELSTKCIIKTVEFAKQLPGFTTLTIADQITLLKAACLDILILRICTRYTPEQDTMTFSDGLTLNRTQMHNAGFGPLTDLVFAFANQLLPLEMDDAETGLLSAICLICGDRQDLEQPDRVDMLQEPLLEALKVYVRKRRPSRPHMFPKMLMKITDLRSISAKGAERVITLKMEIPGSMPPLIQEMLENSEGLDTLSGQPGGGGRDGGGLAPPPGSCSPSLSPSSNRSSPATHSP
Chain of Transcription factor E2F1 (Homo sapiens) (Q01094 whole entry, looked up): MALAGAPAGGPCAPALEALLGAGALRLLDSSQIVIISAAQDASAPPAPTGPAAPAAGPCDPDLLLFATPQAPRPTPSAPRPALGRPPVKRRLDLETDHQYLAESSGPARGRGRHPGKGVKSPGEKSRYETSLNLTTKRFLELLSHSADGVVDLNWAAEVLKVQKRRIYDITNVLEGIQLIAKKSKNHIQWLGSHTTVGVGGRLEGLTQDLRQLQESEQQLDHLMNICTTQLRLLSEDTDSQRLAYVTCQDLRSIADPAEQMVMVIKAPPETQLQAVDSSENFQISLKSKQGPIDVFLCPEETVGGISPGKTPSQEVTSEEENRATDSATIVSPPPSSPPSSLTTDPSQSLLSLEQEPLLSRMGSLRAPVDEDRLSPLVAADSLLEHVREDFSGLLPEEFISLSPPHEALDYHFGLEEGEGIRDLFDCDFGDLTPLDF

With `CCOP(=S)(OCC)SCCS(=O)(=O)CC`, the outcome in assay [1], in assay [2], in assay [3], in assay [4], in assay [5] and in assay [6] was inactive. Also, the call in assay [7], in assay [8] and in assay [9] was inactive.

As to `N#CCCO`, the molecule was classed as inactive in assay [1], in assay [2], in assay [3], in assay [4], in assay [5] and in assay [10]. Besides, the result in assay [7], in assay [8] and in assay [9] was inactive.

For the molecule `OCC(O)CCl` (configuration not stated), the call in [1], in [2], in assay [4], in assay [5], in [6] and in assay [10] was inactive. Besides, the molecule was classed as inactive in assay [7], in assay [8] and in [9].

Consider `CC(C)(c1ccccc1)c1ccc(O)c(C(C)(C)c2ccccc2)c1`, for which the AC50 in assay [1] was 2.2 µM (active); in assay [3] it was 14.9 µM (active); in assay [6], 7.38 µM (active); in assay [8] it was 2.85 µM (active). The result in assay [2], in assay [4], in assay [5], in [7] and in assay [9] was inactive.

For `O=C(Cc1ccccc1)c1ccccc1`, the outcome in assay [1], in assay [2], in assay [3], in [4], in assay [5] and in assay [6] was inactive. The molecule was classed as inactive in assay [7], in assay [8] and in [9].

On to `Nc1cccc(Cl)c1`, for which the call in assay [1], in [2], in [3], in [4], in [5] and in assay [10] was inactive. Besides, the result in assay [7] and in [9] was inactive.

For the molecule `COP(=S)(OC)Oc1ccc(Sc2ccc(OP(=S)(OC)OC)cc2)cc1`, the call in [1], in [2], in assay [5], in assay [10], in assay [8] and in [9] was inactive. In addition, the concentration at half-maximal activity (AC50) in assay [3] is 15.5 µM (active); in [4], 100 µM (active); in assay [7], 6.58 µM (active).

For the molecule `COc1cc(-c2ccc(N)c(OC)c2)ccc1N`, the AC50 in assay [1] is 31 µM (active) and 29.3 µM (active); in [2], 14.8 µM (active) and 36.5 µM (active); in assay [3] it was 10.5 µM (active) and 27.8 µM (active); in assay [8] it was 2.98 µM (active) and 19.8 µM (active). Further, the result in [4], in assay [10], in assay [7] and in assay [9] was inactive.

Turning to `Nc1cccc2ccccc12`, the molecule was called inactive in assay [1], in assay [2], in assay [6], in [10], in [7] and in [9]. For the same molecule, the AC50 in assay [4] is 154 µM (active); in assay [5], 5.16 µM (active).

Take `Clc1ccc(C2(Cn3cncn3)CC(Br)CO2)c(Cl)c1` (configuration not stated): the outcome in assay [1], in assay [2] and in assay [9] was inactive. Moreover, the AC50 in [3] was 99.5 µM (active); in [4] it was 68.1 µM (active); in assay [5] it was 27.6 µM (active); in [7], 99.5 µM (active).

For the molecule `C[C@H]1O[C@@H](O[C@H]2[C@@H](O)C[C@H](O[C@H]3[C@@H](O)C[C@H](O[C@H]4CC[C@@]5(C)[C@H](CC[C@@H]6[C@@H]5CC[C@]5(C)[C@@H](C7=CC(=O)OC7)CC[C@]65O)C4)O[C@@H]3C)O[C@@H]2C)C[C@H](O)[C@@H]1O`, the result in assay [1], in assay [3], in assay [7] and in assay [9] was inactive. Besides, the AC50 in [2] is 2.99 µM (active); in assay [4], 0.0564 µM (active); in [6] it was 13.6 µM (active); in assay [10] it was 0.141 µM (active).

`CC(C)CCCCCCOC(=O)c1ccccc1C(=O)OCCCCCCC(C)C`: the result in [1], in assay [2], in assay [3], in assay [4], in assay [5] and in assay [6] was inactive. Further, the molecule was called inactive in assay [7] and in [9].

Take `CCC(=O)c1ccccc1`: the result in assay [1], in assay [2], in assay [4], in [5], in [6] and in assay [10] was inactive. For the same molecule, the result in assay [7] and in assay [9] was inactive.

In the case of `COP(=S)(OC)Oc1c(Cl)cc(C)cc1Cl`, the molecule was called inactive in [1], in assay [2], in assay [3], in assay [4], in assay [5] and in [6]. Besides, the call in [7], in assay [8] and in assay [9] was inactive.

As for `O=Cc1cccc(Oc2ccccc2)c1`, the molecule was called inactive in [1], in assay [2], in assay [4], in assay [5], in assay [6] and in assay [7]. For the same molecule, the molecule was classed as inactive in [8] and in assay [9].

Regarding `CC(Br)C(=O)O` (configuration not stated), the molecule was called inactive in assay [1], in assay [2], in assay [4], in assay [5], in assay [6] and in assay [10]. Further, the molecule was called inactive in assay [7], in assay [8] and in assay [9].

On to `CCOP(OCC)OCC`, for which the molecule was classed as inactive in [1], in [2], in assay [4], in [5], in [6] and in assay [10]. The call in assay [7], in [8] and in assay [9] was inactive.

As to `O=C(O)C(Cl)(Cl)Cl`, the outcome in assay [1], in [2], in assay [3], in [4], in assay [6] and in assay [7] was inactive. In addition, the call in assay [8] and in [9] was inactive.

Turning to `CNC`, the molecule was classed as inactive in assay [1], in assay [2], in assay [3], in [4], in assay [5] and in assay [10]. Further, the result in assay [7] and in [9] was inactive.

Take `Cc1cc(Cl)ccc1O[C@H](C)C(=O)O`: the molecule was classed as inactive in assay [1], in assay [2], in [3], in assay [4], in assay [5] and in assay [7]. In addition, the molecule was classed as inactive in assay [8] and in [9].

As to `CCOP(=S)(OCC)Oc1nc(Cl)c(Cl)cc1Cl`, the call in [1], in assay [2] and in assay [10] was inactive. The concentration at half-maximal activity (AC50) in assay [4] was 27.4 µM (active); in assay [5], 2.35 µM (active); in assay [6], 46.2 µM (active); in [7], 65.5 µM (active); in [9] it was 48.6 µM (active).

For the molecule `CC(=O)[O][Hg][c]1ccccc1`, the results for the half-maximal activity concentration (AC50) in assay [1], in assay [2] and in assay [8] were 2.79 µM (active), 1.64 µM (active) and 1.24 µM (active), respectively. For the same molecule, the call in assay [3], in assay [4], in assay [5], in assay [10], in [7] and in [9] was inactive.

`CC(=O)OC(c1ccccc1)C(Cl)(Cl)Cl` (configuration not stated): the result in assay [1], in [2], in assay [3], in assay [4], in assay [6] and in assay [10] was inactive. In addition, the outcome in assay [7] and in assay [9] was inactive.

Consider `CCCCCCCCCl`, for which the molecule was classed as inactive in [1], in assay [2], in assay [3], in [4], in assay [5] and in assay [10]. Besides, the molecule was called inactive in [7], in [8] and in assay [9].

In the case of `CCCCCCCCSC(=O)Oc1cc(Cl)nnc1-c1ccccc1`, the result in assay [1], in assay [2], in [5], in assay [10], in assay [7] and in assay [9] was inactive. For the same molecule, the AC50 in [3] is 171 µM (active); in [4], 159 µM (active); in assay [8], 100 µM (active).

With `C[C@]12CCC(=O)C[C@@H]1CC[C@@H]1[C@@H]2CC[C@]2(C)[C@@H](O)CC[C@@H]12`, the outcome in [1], in assay [2], in assay [4], in assay [5], in assay [6] and in assay [7] was inactive. Further, the outcome in assay [8] and in assay [9] was inactive. The half-maximal activity concentration (AC50) in assay [4] was 116 µM (active); in [5] it was 23.1 µM (active); in [7], 65.4 µM (active) and 87 µM (active).
